An excerpt weighted towards active compounds, which were near 18% of everything screened.
TDP1 cell CPT: DT40-hTDP1 cell growth loss with CPT; chicken DT40 Tdp1-/-;hTDP1 cells + 20 nM CPT, ATP luminescence, 48 h; Potency, µM (highest dose often 46.2 µM), without a hit: at the highest dose activity change, negative = growth inhibition, hits mostly inhibitors; actives 12% (n = 420,000); AID 686979; also: potency is read from the fitted curve at half-maximal effect; nearly all actives have a fitted effect of over 55% in size
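Chicken DT40 Tdp1-/- cells stably complemented with human TDP1 were seeded at 400 cells/well in medium containing 20 nM camptothecin, exposed to pin-transferred compounds, and grown at 37 °C for at least 48 hr. Viability was read as ATP luminescence.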
TDP1 cell noCPT: qHTS for Inhibitors of human tyrosyl-DNA phosphodiesterase 1 (TDP1): qHTS in cells in absence of CPT; DT40 Tdp1-/- hTDP1 cells, no CPT, ATP luminescence, 48 h; Potency, µM (highest dose often 46.2 µM), inactives show at the top dose activity change, negative = growth inhibition, hits mostly inhibitors; actives 15% (n = 420,000); also: potency is read from the fitted curve at half-maximal effect; nearly all actives have a fitted effect of over 55% in size
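Chicken DT40 Tdp1-/- cells complemented with human TDP1, screened without camptothecin (DMSO vehicle only), 400 cells/well. Compounds pin-transferred, cells incubated at 37 °C for at least 48 hr. Growth read as ATP-dependent luminescence (CellTiter-Glo, 30 min at RT).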
Gal4-VP16 FLuc: Gal4-VP16 reporter inhibition counter-screen. Drosophila S2 Gal4-VP16 UAS-luciferase, luminescence, 20 h. Potency, µM (titrated, usually from 53.6 µM), for the others: at the top dose activity, negative = inhibition, hits mostly inhibitors. actives 3.5% (n = 310,000);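 also: Gal4-VP16 expression switched on by copper sulfate through the metallothionein promoter; potency is read from the fitted curve at half-maximal effect; nearly all actives have a fitted effect of over 50% in size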
IL-1B inflam inh: blocks inflammasome-driven IL-1 beta release. THP-1 LPS/ATP IL-1B secretion, AlphaLISA, 16 h; stronger effect = lower value. activity change, % at 57.5 µM. actives 4.7% (n = 360,000). AID 743279; in the data active = activity change below about -50%; inconclusive = mostly about -30% to -49%
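Secreted IL-1B measured by AlphaLISA bead assay after 16 h compound exposure of THP-1 cells; compounds (final up to 57.5 uM) added 1 h before LPS (250 ng/mL) and ATP (1.25 mM) stimulation; lower signal means less secretion.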
RORgamma inh: ROR gamma (mouse) transcription inhibition; Drosophila S2 Gal4-RORgamma UAS-luciferase reporter, 20 h; actives 5.4% (n = 310,000); Potency, µM (series often up to 53.6 µM), inactives show at the highest dose activity change, negative = inhibition, most hits filed as inhibitors; also: potency is read from the fitted curve at half-maximal effect; nearly all actives have a fitted effect of over 60% in size
Target sequence (P51450 whole entry, looked up, the tested form may be a part): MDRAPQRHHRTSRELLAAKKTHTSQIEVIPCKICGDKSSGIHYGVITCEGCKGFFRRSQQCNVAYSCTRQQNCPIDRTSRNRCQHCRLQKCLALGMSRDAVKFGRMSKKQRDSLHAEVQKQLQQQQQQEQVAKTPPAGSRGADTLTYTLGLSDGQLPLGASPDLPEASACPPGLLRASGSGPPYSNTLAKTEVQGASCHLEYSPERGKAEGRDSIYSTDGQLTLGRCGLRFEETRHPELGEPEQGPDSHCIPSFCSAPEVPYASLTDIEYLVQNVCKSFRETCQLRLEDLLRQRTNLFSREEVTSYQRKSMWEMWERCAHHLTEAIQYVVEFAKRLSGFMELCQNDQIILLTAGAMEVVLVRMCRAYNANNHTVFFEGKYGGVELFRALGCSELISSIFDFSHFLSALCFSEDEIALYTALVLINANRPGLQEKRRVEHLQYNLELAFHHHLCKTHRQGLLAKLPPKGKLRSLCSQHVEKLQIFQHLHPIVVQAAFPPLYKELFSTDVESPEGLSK
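A Gal4/UAS one-hybrid system in insect cells: metallothionein-promoter Gal4–ROR gamma fusion plus Photinus luciferase reporter. Copper sulfate 700 uM final, 20 hr ambient incubation, luminescent detection after 10 min with reagent.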
LDHA inh: inhibitors of human lactate dehydrogenase A | purified LDHA, NADH/diaphorase-resazurin fluorescence; stronger effect = lower value | activity change, % (values are at about 110 or 230 µM) | actives 0.15% (n = 480,000) | AID 1347041; in the data active = activity change below about -30%; inconclusive = mostly about -25% to -30%;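 also: plate controls were DMSO wells for no effect and wells without enzyme for full effect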
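Resorufin fluorescence (ex540/em590), read at 0 and 20 min after diaphorase/resazurin addition, reports the NADH left after a 5 min room-temperature reaction of 2 nM human LDH5 with 0.06 mM NADH and 0.2 mM pyruvate.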
* hit, by the source's call; ? = inconclusive; / = not tested or not shown; [ ] = another dose, or the depositor's remark. Unless noted, calls follow the shape of the dose curve; as a rule, active = well fitted curve in the direction sought with a large enough effect; inconclusive = small, poorly fitted or top-dose-only effect, or another doubt; inactive = no such curve, though single readings can be large; an effect the other way counts as inactive or inconclusive. Unless noted, % is scaled to controls: 0 for no effect and ±100 for the full control effect.

SMILES	TDP1 cell CPT	TDP1 cell noCPT	Gal4-VP16 FLuc	IL-1B inflam inh	RORgamma inh	LDHA inh
COc1ccc(/C=C\c2nc(=O)c3ccccc3o2)cc1	?	7.3µM*	?	-4	-17%	2
CC(NC(=O)c1ccc(Br)o1)c1ccc(S(N)(=O)=O)cc1 (configuration not stated)	/	/	/	/	/	4
CCOc1ccccc1Nc1cc(C)nc2ccc(C)cc12	?	21µM*	/	-96*	/	-7
CC(C)(C)c1ccc(-c2nnc(SCC(=O)NCc3cccs3)n2Cc2ccco2)cc1	/	/	/	/	/	6
O=C(O)C(c1c[nH]c2ccc(Cl)cc12)N1CCN(Cc2cccc(Cl)c2)CC1 (configuration not stated)	/	/	/	/	/	3
CCCOC(=O)c1ccc(NC(=O)CSC2=Nc3ccccc3C3CC=NN23)cc1 (configuration not stated)	23µM*	?	-3%	45	?	3
COCCn1c(SCC(=O)Nc2cccc(C(=O)OC)c2)nc2ccccc2c1=O	21µM*	?	-2%	35	25%	-11
S=c1[nH]cnc2scc(-c3ccccc3)c12	?	23µM*	0.5µM*	13	0.5µM*	5
Cc1cccc(-c2nnc(C(C)Sc3n[nH]c(N)n3)o2)c1 (configuration not stated)	/	/	/	/	/	1
COc1ccccc1/C=C/C1(C(=O)NC2CCCC2)CC(=O)N1c1ccc(C)cc1 (configuration not stated)	?	23µM*	-2%	-12	?	0
CCOC(=O)[C@@H]1[C@H]2COc3cc(OC)ccc3[C@@H]2N2C(=O)N(c3cccc(Cl)c3)C(=O)[C@@]12C	-21%	?	5%	-5	11µM*	-2
Cc1ccc(NCCC(=O)c2cccs2)cc1	2.9µM*	5.2µM*	4%	-7	-45%	-3
CC(=O)N1CCN(c2cc(N3CCc4ccccc4C3)c(F)cc2[N+](=O)[O-])CC1	?	?	-5%	?	38%	-4
CC(=O)Oc1ccc2c(=O)c(-c3nc4ccccc4s3)c(C)oc2c1	/	/	/	/	/	1
COc1cc(C(=O)OC23CC4CC(C2)C(=O)C(C4)C3)cc(OC)c1OC	/	/	/	/	/	-14
CC(C)Nc1ncnc2ccc(Br)cc12	4.1µM*	4.1µM*	?	-6	-13%	0
C/C(=N\NC(=O)c1ccccc1)c1c(C)[nH]n(-c2ccccc2)c1=O	0.15µM*	0.41µM*	1.3µM*	103	0.89µM*	1
Cc1cc(CNC(=O)COC(=O)c2ccc(Cl)c(N)c2)cc(C)c1O	1%	-7%	/	4	/	2
CC(=O)c1cn(CC(=O)Nc2ccc(C)c(C)c2)c2ccccc12	7%	?	-1%	30	?	-4
C/C(=N/O)c1ccccc1O	/	/	/	/	/	1
COc1ccc(C(=O)Nc2ccc(N3CCOCC3)cc2)cc1S(=O)(=O)N1CCOCC1	-17%	-9%	/	9	/	4
CC1CCN(S(=O)(=O)c2cccc(C(=O)Nc3nccs3)c2)CC1	?	-25%	?	-2	11µM*	0
CCCCC(CC)C(=O)Nc1c(CC)cccc1CC (configuration not stated)	/	/	/	/	/	4
O=C(c1ccc(Cl)c(S(=O)(=O)N2CCc3ccccc32)c1)N1CCN(c2ccccc2O)CC1	?	23µM*	/	-73*	/	9
CCN(Cc1ccccc1)C(=O)COc1cc(=O)n(CC)c2ccccc12	?	21µM*	-7%	-5	8%	-2
SMILES	TDP1 cell CPT	TDP1 cell noCPT	Gal4-VP16 FLuc	IL-1B inflam inh	RORgamma inh	LDHA inh
COc1ccc(O)c(/C=N/Nc2nc(C)cc(-c3ccccc3)n2)c1	?	?	/	33	/	4
CC(C)C[C@@H](CO)N1CCN(CCc2ccccc2)CCC1=O	?	-5%	1%	20	12%	5
COc1cc(CCC(=O)OCC(=O)Nc2ccccc2C(C)C)cc(OC)c1OC	-6%	15%	-6%	13	-3%	-10
CCC(C)c1ccc(NC(=O)CCc2ncc(-c3ccc(F)cc3)o2)cc1 (configuration not stated)	/	/	/	/	/	3
Cc1nc2ccc(-c3nc4cc(N)ccc4o3)cc2[nH]1	?	?	?	-14	16µM*	0
O=C1CCc2cc(-c3csc(Nc4ccccc4)n3)ccc2N1	/	/	/	/	/	5
O=C(O)CCc1ccc(S(=O)(=O)NCCN2CCCC2)cc1	/	/	/	/	/	0
Cc1ccc(NC(=O)CC(c2ccc(F)cc2)N2Cc3ccccc3C2=O)cc1C (configuration not stated)	-15%	-24%	/	/	/	-10
COc1ccc(NC(=O)CC2C(=O)N(c3ccc(F)cc3)C(=S)N2NC(=O)c2ccc(Cl)cc2)cc1 (configuration not stated)	-5%	-2%	20µM*	20	11µM*	-3
CC(C)Cn1c2c(c(O)c(C(=O)Nc3ccc(F)cc3)c1=O)CCCC2	?	-26%	-12%	38	5%	-5
CCNc1ncc2nc(C)c(=O)n(-c3ccc(OC)cc3)c2n1	?	2.1µM*	2%	/	-12%	/
CCCCn1cc(S(=O)(=O)c2ccc(CC)cc2)c(=O)c2cc(F)c(N3CCOCC3)cc21	?	18µM*	/	/	/	-5
COc1ccc(C(C(=O)Nc2ccc3c(c2)OCCO3)N(C)C(=O)Cc2cccs2)cc1 (configuration not stated)	/	/	/	/	/	-3
Cn1ccnc1CN(C1CC1)S(=O)(=O)c1cc(Cl)ccc1Cl	/	/	/	/	/	-2
CCOC(=O)C1(CC2CCCCO2)CCN(Cc2ccc(OC)cc2F)CC1 (configuration not stated)	?	21µM*	-7%	23	14%	-2
Cc1cccc(N2CCN(C(=O)c3ccc4nc(N5CCC(C)CC5)sc4c3)CC2)c1C	21µM*	16µM*	/	/	/	-4
CC(C)(C)OC(=O)C[C@H]1C/C=C\C[C@H](CC(=O)N(CCO)Cc2ccccc2)C(=O)N[C@@H](c2ccccc2)COC1=O	?	?	/	-17	/	-6
Oc1ccc(Cl)cc1CNc1ccccn1	8%	-11%	-1%	-6	0%	-1
